Calls of active or inactive are those of the source.
Key:
Albumin (Bos taurus) = Albumin (Bos taurus) (UniProt P02769); test: bovine serum albumin binders on microarray, profiling panel, artefact control for SMM control protein annotation, biochemical, small-molecule microarray, Alexa647 label, 635/667 nm fluorescence (AID 1118); settings: BSA-A647 binding, fluorescence 635 nm, higher = more signal;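 also: score merges 667 nm emission intensity and signal-to-noise per printed compound spot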
[1] = small-molecule microarray binders of probe aXIP, primary screen, biochemical, NeuroSMM set, 635/667 nm fluorescence (AID 1119); settings: higher = more signal, called active from +8 up or from −8 down;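 also: probe is the protein aXip251-270 applied at 1 µg/mL to compound-printed slides; binding of probe to printed compounds measured as 667 nm fluorescence plus signal to noise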
[2] = small-molecule binders of probe aNOTCH3, primary screen, biochemical, small-molecule microarray, 635/667 nm fluorescence (AID 1120); settings: higher = more signal;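 also: probe is a biotin-tagged antibody raised against NOTCH3 rather than NOTCH3 protein; score merges spot fluorescence near 667 nm with spot signal to noise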
[3] = small-molecule binders of probe aNOTCH2, primary screen, biochemical, small-molecule microarray, 635/667 nm fluorescence (AID 1121); settings: higher = more signal;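 also: score merges feature fluorescence read at 667 nm with its signal to noise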
[4] = target: Carbonic anhydrase 2 (Homo sapiens) (UniProt P00918); test: CAII small-molecule binders, profiling panel, biochemical, small-molecule microarray, Alexa647-labelled CAII (AID 1122); settings: CAII-A647 binding fluorescence, higher = more signal
[5] = COS7 lysate on small-molecule microarray, probe aHis, 635 nm (AID 1123); settings: COS7 cell lysate, fluorescence, higher = more signal;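 also: z-score combines 667nm fluorescence intensity with signal-to-noise per printed compound spot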
[6] = compound binding in COS7 lysate, probe aLAP1, primary screen, cell lysate, small-molecule microarray (AID 1124); settings: probe aLAP1, fluorescence, higher = more signal;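 also: lysate comes from COS7 cells expressing LAP1 and is applied at 0.3 µg/mL; score merges spot fluorescence near 667 nm with signal-to-noise over triplicate slides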
Sam68 (KHDRBS1) = test: Sam68 small-molecule binders, primary screen, biochemical, small-molecule microarray, 635 nm fluorescence (AID 1125); settings: small-molecule microarray binding, higher = more signal;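 also: score merges 667 nm channel intensity with signal to noise over triplicate slides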
[7] = tested on: Chordin-like protein 2 (CHRDL2); test: CHRDL2 small-molecule binders, primary screen, biochemical, small-molecule microarray, 635 nm fluorescence (AID 1126); settings: small-molecule microarray binding, fluorescence 635 nm; higher = more signal;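 also: printed compound slides probed with Chrdl2 protein at 4 µg/mL for 1 h at 4 C; score merges 667 nm emission intensity with signal to noise over three replicate slides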
[8] = target: Concanavalin-A (Canavalia ensiformis) (UniProt P02866); test: ConA small-molecule binders, primary screen, artefact control for SMM control protein annotation, biochemical, small-molecule microarray, Alexa647 label, 635 nm (AID 1127); settings: ConA-A647 binding fluorescence, higher = more signal;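 also: z combines 667 nm emission intensity with signal-to-noise across three replicate slides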
Chain of Concanavalin-A (Canavalia ensiformis) (P02866 whole entry, looked up): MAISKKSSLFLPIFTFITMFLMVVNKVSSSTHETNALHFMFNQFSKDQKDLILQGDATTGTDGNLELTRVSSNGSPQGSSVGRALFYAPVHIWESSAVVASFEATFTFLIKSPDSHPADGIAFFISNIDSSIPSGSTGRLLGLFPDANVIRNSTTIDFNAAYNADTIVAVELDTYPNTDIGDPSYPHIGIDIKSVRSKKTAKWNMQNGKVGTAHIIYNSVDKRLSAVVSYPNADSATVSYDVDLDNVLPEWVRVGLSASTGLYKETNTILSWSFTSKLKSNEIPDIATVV

[9] = anti-His antibody binders, primary screen, artefact control for SMM control protein annotation, biochemical, small-molecule microarray, 635 nm fluorescence (AID 1128); settings: anti-His Alexa647 antibody binding, higher = more signal;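 also: score merges feature fluorescence with signal-to-noise for each printed compound spot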
[10] = tested on: Human papillomavirus type 1a E7 protein (residues 1-88); test: HPV1a E7 small-molecule binders, primary screen, biochemical, small-molecule microarray, residues 1-88, 635 nm (AID 1129); settings: small-molecule microarray binding, fluorescence 635 nm; higher = more signal
[11] = target: Focal adhesion kinase 1 (Homo sapiens) (UniProt Q05397); test: small-molecule microarray binders of FAK, primary screen, biochemical, 635/667 nm fluorescence, BSA, DTT (AID 1130); settings: PTK2 binding, 635 nm fluorescence, higher = more signal;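 also: composite of spot emission at 667 nm and signal to noise over triplicate slides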
Chain of Focal adhesion kinase 1 (Homo sapiens) (Q05397 whole entry, looked up): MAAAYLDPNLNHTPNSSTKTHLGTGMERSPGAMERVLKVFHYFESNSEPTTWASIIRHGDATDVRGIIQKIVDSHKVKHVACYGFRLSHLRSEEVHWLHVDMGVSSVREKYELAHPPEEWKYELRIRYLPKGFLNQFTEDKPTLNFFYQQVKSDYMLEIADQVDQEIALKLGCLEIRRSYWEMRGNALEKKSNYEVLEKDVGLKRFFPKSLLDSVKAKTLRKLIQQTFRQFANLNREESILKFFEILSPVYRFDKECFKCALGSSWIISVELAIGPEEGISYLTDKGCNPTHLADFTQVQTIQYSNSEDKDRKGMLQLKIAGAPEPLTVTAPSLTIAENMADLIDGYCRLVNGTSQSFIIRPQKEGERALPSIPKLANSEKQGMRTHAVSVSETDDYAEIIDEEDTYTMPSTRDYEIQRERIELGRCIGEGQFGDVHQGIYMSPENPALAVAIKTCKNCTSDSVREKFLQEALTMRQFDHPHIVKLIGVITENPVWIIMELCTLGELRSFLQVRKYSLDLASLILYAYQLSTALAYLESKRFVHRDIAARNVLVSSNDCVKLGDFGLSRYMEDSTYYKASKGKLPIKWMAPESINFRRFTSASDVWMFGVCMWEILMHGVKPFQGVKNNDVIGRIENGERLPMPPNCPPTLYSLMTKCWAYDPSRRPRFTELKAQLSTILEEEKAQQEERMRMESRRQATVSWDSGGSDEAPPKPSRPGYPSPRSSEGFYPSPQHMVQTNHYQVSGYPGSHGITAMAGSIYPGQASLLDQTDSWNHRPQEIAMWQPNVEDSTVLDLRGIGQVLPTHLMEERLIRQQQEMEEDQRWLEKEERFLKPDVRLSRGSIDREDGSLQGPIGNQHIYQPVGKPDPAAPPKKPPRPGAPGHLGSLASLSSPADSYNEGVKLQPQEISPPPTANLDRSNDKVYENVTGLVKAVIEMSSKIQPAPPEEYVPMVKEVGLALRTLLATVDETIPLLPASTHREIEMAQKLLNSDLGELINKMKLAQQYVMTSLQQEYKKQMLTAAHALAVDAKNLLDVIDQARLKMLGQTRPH

[12] = tested on: Fibrinogen (Alexa647-labelled); test: fibrinogen binders on compound microarrays, profiling panel, artefact control for SMM control-protein annotation, biochemical, small-molecule microarray, 635/667 nm fluorescence (AID 1131); settings: fibrinogen-A647 binding fluorescence, higher = more signal;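 also: z-score merges 667 nm fluorescence with per-spot signal-to-noise over triplicate slides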
[13] = target: Follistatin (Homo sapiens) (UniProt P19883); test: follistatin binders on small-molecule microarrays, primary screen, biochemical, small-molecule microarray, 635/667 nm fluorescence (AID 1132); settings: FST binding, 635 nm fluorescence, higher = more signal
Chain of Follistatin (Homo sapiens) (P19883 whole entry, looked up): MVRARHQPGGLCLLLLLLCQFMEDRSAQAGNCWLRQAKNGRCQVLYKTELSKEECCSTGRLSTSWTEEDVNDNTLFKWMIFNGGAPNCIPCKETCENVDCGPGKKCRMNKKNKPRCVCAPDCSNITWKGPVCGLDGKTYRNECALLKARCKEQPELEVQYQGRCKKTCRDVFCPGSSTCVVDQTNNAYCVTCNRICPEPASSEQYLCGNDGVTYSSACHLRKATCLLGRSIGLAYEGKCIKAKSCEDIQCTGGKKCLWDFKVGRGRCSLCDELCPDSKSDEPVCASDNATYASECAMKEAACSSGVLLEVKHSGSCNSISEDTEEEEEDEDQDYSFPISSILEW

[14] = target: Fibroblast growth factor 2 (Homo sapiens) (UniProt P09038); test: FGF2 binders on small-molecule microarrays, primary screen, biochemical, small-molecule microarray, 635/667 nm fluorescence (AID 1133); settings: small-molecule microarray binding, FGF2, fluorescence 635/667; higher = more signal
Chain of Fibroblast growth factor 2 (Homo sapiens) (P09038 whole entry, looked up): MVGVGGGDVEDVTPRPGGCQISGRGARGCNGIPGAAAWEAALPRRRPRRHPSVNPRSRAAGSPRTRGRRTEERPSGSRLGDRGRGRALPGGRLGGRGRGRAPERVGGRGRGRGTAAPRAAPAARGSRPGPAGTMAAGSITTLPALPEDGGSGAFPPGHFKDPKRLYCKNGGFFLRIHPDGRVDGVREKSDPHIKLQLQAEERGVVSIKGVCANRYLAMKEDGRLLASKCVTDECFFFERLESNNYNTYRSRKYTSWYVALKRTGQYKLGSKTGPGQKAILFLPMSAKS

[15] = mitochondrial membrane potential change in A549 cells, profiling panel, cell-based, JC-1 fluorescence, basal, 24 h, 100 nL (AID 1138); settings: higher = more signal;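 also: A549 lung adenocarcinoma cells under basal conditions with no added stimulus; test concentration not given here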
Lefty1 = Lefty1 binders on small-molecule microarrays, primary screen, biochemical, small-molecule microarray, 635/667 nm fluorescence (AID 1139); settings: small-molecule microarray binding, fluorescence 635/667; higher = more signal
[16] = tested on: wheat germ agglutinin (Triticum aestivum), Alexa647-labelled; test: wheat germ agglutinin binders on compound microarrays, profiling panel, artefact control for SMM control-protein annotation, biochemical, small-molecule microarray, 635/667 nm fluorescence (AID 1140); settings: WGA-A647 binding, 635 nm fluorescence, higher = more signal;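 also: score merges 667 nm feature emission with signal to noise over triplicate slides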
[17] = target: Luciferin 4-monooxygenase (Photinus pyralis) (UniProt P08659); test: firefly luciferase enzyme inhibitors, primary screen, biochemical, luminescence, purified enzyme, 2006 set (AID 1141); settings: SteadyGlo luminescence, 30 min, higher = more signal, called active from +8 up or from −8 down;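 also: cell-free assay with purified firefly luciferase at 100 ng per well in PBS; test concentration not given here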
Chain of Luciferin 4-monooxygenase (Photinus pyralis) (P08659 whole entry, looked up): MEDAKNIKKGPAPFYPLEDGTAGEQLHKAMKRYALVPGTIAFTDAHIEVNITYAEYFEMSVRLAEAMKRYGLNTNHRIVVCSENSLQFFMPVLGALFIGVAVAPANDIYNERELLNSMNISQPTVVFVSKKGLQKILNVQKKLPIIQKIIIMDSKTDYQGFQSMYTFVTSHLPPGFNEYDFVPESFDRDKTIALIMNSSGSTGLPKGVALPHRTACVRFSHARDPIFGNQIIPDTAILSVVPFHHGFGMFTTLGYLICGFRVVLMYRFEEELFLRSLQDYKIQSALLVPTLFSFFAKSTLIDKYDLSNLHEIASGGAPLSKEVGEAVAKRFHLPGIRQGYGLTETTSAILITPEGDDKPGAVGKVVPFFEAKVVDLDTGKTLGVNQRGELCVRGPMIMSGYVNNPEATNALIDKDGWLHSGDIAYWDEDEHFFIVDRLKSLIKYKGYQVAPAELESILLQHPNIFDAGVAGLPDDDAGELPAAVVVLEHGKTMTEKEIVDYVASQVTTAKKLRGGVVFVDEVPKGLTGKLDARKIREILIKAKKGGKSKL

Chain of Albumin (Bos taurus) (P02769 whole entry, looked up): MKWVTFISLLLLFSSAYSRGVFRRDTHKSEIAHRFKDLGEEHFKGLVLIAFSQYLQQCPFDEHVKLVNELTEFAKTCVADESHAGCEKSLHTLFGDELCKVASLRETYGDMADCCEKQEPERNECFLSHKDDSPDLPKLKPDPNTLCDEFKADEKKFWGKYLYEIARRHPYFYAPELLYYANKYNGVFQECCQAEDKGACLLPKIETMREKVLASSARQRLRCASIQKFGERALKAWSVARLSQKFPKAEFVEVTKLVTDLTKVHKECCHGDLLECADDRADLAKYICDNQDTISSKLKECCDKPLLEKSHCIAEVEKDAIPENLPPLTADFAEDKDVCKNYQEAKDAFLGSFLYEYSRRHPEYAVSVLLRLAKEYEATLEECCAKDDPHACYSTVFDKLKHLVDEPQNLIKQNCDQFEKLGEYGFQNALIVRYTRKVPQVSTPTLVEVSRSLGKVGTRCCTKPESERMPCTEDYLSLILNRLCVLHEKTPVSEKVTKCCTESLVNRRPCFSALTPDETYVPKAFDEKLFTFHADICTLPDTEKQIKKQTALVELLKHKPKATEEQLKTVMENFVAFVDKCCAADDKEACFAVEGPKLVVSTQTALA

| Structure (SMILES) | composite z-score (Albumin (Bos taurus)) | composite Z-score [1] | composite z-score [2] | composite z-score [3] | composite z-score [4] | composite z-score [5] | composite z-score [6] | composite z-score (Sam68 (KHDRBS1)) | composite z-score [7] | composite z-score [8] | composite z-score [9] | composite z-score [10] | composite z-score [11] | composite z-score [12] | composite z-score [13] | composite z-score [14] | z-score [15] | composite z-score (Lefty1) | composite z-score [16] | z-score [17] |
| --- | --- | --- | --- | --- | --- | --- | --- | --- | --- | --- | --- | --- | --- | --- | --- | --- | --- | --- | --- | --- |
| C=CC[C@]1(C(=O)NCC(O)CO)N=C(c2ccc(OCCCO)cc2)O[C@H]1c1ccccc1CN=[N+]=[N-] (stereo not given in full) | 0.0838 | 0.58 (inactive) | -0.0362 | -0.0357 | 0.522 | 3.12 | 0.988 | 0.605 | -1.33 | 0.148 | 2.81 | 1.22 | -0.209 | -0.204 | 0.875 | 0.785 | 0.895 | -0.0497 | 0.502 | -0.154 (inactive) |
| C=CCN1C(=O)[C@]2(O[C@H](CCO)[C@@H]([Si](C)(C)c3ccc(OC)cc3)[C@@H]2C)c2cc(N3C(=O)c4ccccc4Oc4ccccc43)ccc21 | 0.493 | -0.0467 (inactive) | -0.0328 | -0.125 | 0.467 | 0.506 | 0.199 | 1.11 | -0.175 | 0.91 | 0.309 | 1.14 | 0.215 | 0.694 | 0.157 | 0.0857 | -1.36 | 0.591 | 0.51 | 0.368 (inactive) |
| COc1ccc(CCNC(=O)[C@@]2(c3ccc([N+](=O)[O-])cc3)CC(=O)N(C3CCCCC3)[C@@H]2c2ccc(CO)cc2I)cc1 | -0.127 | 0.931 (inactive) | 0.0293 | 0.0254 | 0.364 | 1.52 | 0.89 | 0.962 | 0.252 | 0.754 | 0.312 | 1.19 | 0.338 | -0.0396 | 1.04 | 1.24 | 3.1 | 0.0241 | 0.402 | -1.28 (inactive) |
| COCCCNC(=O)[C@@]1(Cc2ccccc2I)c2ccccc2C(=O)N(Cc2ccccc2C(F)(F)F)[C@H]1c1ccc(CO)cc1 | 0.251 | 0.29 (inactive) | -0.136 | -0.148 | 0.487 | 1.85 | -0.462 | 0.302 | -1.44 | -0.375 | 0.611 | 0.742 | -0.0483 | 0.0568 | 0.672 | -0.742 | 0.104 | -1.15 | -0.107 | 0.636 (inactive) |
| O=C1C2C=CC(C(O)C(c3ccccc3)c3ccccc3)N(Nc3ccccc3F)C2C(=O)N1c1ccccc1 (stereo not given) | 1 | -0.173 (inactive) | 0.24 | -0.0386 | 0.612 | 2.99 | 1.02 | 1.31 | -0.0392 | 0.5 | 1.65 | 1.24 | 0.22 | 0.97 | 1.2 | 0.158 | -1.18 | 0.667 | 1.1 | 0.294 (inactive) |

Source: PubChem BioAssay
